Laboratory results published in PubChem BioAssay (Tox21).
Results filed as inconclusive are left out. A call without a number means that no potency is given here. Calls of active or inactive are those of the source. The call rests on the fitted dose curve.

test: cAMP Responsive Elements (CRE) small molecule agonists, cell-based qHTS assay (AID 1963590); conditions: CRE-bla HEK293T, beta-lactamase FRET ratio, 3 h; series mostly up to 92.4 µM
Excerpt: U.S. Tox21 Program National Center for Advancing Translational Sciences [NCATS] Division of Preclinical Innovation [DPI] U.S. Environmental Protection Agency [EPA] National Institutes of Environmental Health Sciences [NIEHS] National Toxicology Program [NTP] U.S. Food and Drug Administration [FDA] Tox21 Assay Overview: CREB (cyclic-AMP Responsive Element Binding Protein) is a cellular transcription factor. It binds to certain DNA sequences called cAMP Responsive Elements (CRE) and regulates the transcription of the genes. […] This cell line can be used to find agonists/antagonists of the cyclic AMP signaling pathway. The activation of the report gene under culture conditions can be detected by fluorescence intensity. This cell line has been used to screen the Tox21 10K compound library to identify agonists that induce oxidative stress.
Tox21 Assay Protocol Summary: CRE-bla Hek 293T cells were suspended in assay medium (DMEM containing 10% dialyzed FBS, 0.1 mM NEAA, 1 mM sodium pyruvate and 25 mM HEPES) and dispensed at 2,000 cells/5 uL /well into 1536-well black wall/clear bottom plates using a Multidrop Combi (ThermoFisher Scientific, Waltham, MA) dispenser. After the assay plates were incubated at 37 C/5% CO2 for 18 hrs, 23 nL of compounds dissolved in DMSO, positive controls or DMSO only was transferred to the assay plate by a pintool workstation (Kalypsys, San Diego, CA). After the plates were incubated at 37 C/5% CO2 for 3 hrs, 1 uL of LiveBLAzer B/G FRET substrate (Invitrogen, Carlsbad, CA) was added to each well using Bioraptr Flying Reagent Dispenser (FRD, Aurora Discovery, San Diego, CA). The plates were incubated at room temperature for 2 h.

| SMILES | Potency |
| --- | --- |
| C=CCN1CC[C@]23CCCC[C@H]2[C@H]1Cc1ccc(O)cc13 | inactive |
| NC(=O)c1cc([N+](=O)[O-])cc([N+](=O)[O-])c1 | inactive |
| COC(=O)NC(=S)Nc1ccccc1NC(=S)NC(=O)OC | inactive |
| CNC(=O)Oc1ccccc1C1OCCO1 | inactive |
| N#Cc1ccccc1Cl | inactive |
| CCN | inactive |
| Nn1cnnc1 | inactive |
| CN(CCCC(=O)c1cccnc1)N=O | inactive |
| CC(C)C1(C)N=C(c2ncccc2C(=O)O)NC1=O (stereo not given) | inactive |
| C=CCOC(N)=O | inactive |
| Clc1cnc(Oc2ccc(Oc3ncc(Cl)cc3Cl)cc2)c(Cl)c1 | inactive |
| Nc1ccc(-c2ccccc2)cc1 | inactive |
| O=C1CC(=O)NC(=O)N1 | inactive |
| O=[N+]([O-])c1cc([As](=O)(O)O)ccc1O | inactive |
| CCC1(c2ccc(N)cc2)CCC(=O)NC1=O (stereo not given) | inactive |
| NC(=O)CCl | inactive |
| O=C(O)CCCc1ccc(N(CCCl)CCCl)cc1 | inactive |
| CN(N=O)c1ccccc1 | inactive |
| C=CCc1ccccc1O | inactive |
| CCCCCCCCCCCCCCn1cc[n+](C)c1 | inactive |

| SMILES | Potency |
| --- | --- |
| CC(C)CCCCCOC(=O)c1ccccc1C(=O)OCCCCCC(C)C | inactive |
| C1CN2CCC1CC2 | inactive |
| Fc1cc(Br)ccc1CBr | inactive |
| CC1(C)[C@H](C(=O)O[C@H](C#N)c2cccc(Oc3ccccc3)c2)[C@@H]1C=C(Br)Br | inactive |
| CC(NC(C)(C)C)C(=O)c1cccc(Cl)c1 (stereo not given) | inactive |
| CC1CC(CC2CCC(N)C(C)C2)CCC1N (stereo not given) | inactive |
| [Cl-].[Cl-].[Cl-].[Fe+3] | inactive |
| [O-][Cl+]O | inactive |
| CCC(C)Cl (stereo not given) | inactive |
| O=P(O)(O)CN(CP(=O)(O)O)CP(=O)(O)O | inactive |
| BrCc1ccc(Br)cc1 | inactive |
| C1=Cc2cccc3cccc1c23 | inactive |
| COCC(=O)N(c1c(C)cccc1C)[C@H](C)C(=O)OC | inactive |
| O=S(=O)(c1ccccc1)c1ccccc1 | inactive |
| CC(C)CON=O | inactive |
| CCOP(=O)(OCC)OP(=O)(OCC)OCC | inactive |
| COP(=S)(OC)SCn1nnc2ccccc2c1=O | inactive |
| CC(=O)CCC(C)=O | inactive |
| CC(C)N(C(=O)SCC(Cl)=C(Cl)Cl)C(C)C | inactive |
| CC1CC(=O)O1 (stereo not given) | inactive |
